From PubChem BioAssay (NCATS)
A number with no mark means an inactive call. No rule for the calls is given here.
Potency is read from the fitted curve at half-maximal effect.

What follows are compounds tested on HIV-1 nucleocapsid protein NCp7 (binding to TG oligonucleotide) (assay: HIV Nucleocapsid (AID 346;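 also: potency is for inhibitors that block NC binding and lower polarization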)). Settings: HIV-1 NC / fluorescein-TGTGTGTG probe, fluorescence polarization.
Summary of the method: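 HIV-1 NC (100 nM) binding to fluorescein-labelled ssDNA TG4xF (10 nM) in Hepes pH 7.5, 250mM NaCl, 1uM ZnCl2, TCEP and 2-mercaptoethanol; compounds pin-transferred, 1 hr room temperature, fluorescence polarization read on CCD imager.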
In the case of Cc1cnc(CNc2ccnc(-c3ccoc3)n2)cn1, the Potency is reported as > 20 µM. COc1cccc(-c2nc(NCc3cnc(C)cn3)c3ccccc3n2)c1 was tested, and the Potency was > 20 µM. COc1ccccc1CN1CCC2(CC1)CCN(C(C)=O)CC2 was tested, and the Potency was > 20 µM. With CS(=O)(=O)Nc1cccc(-c2nc(NCc3cccs3)c3ccccc3n2)c1 the Potency was > 20 µM. For c1cncc(-c2nc(NCc3cccs3)c3ccccc3n2)c1, the Potency was > 20 µM. With COc1ccccc1CN1CCC2(CC1)CCN(C(=O)c1c(C)noc1C)CC2 the Potency was > 20 µM. With CN(C)c1ccc(-c2cc(N(C)Cc3ccco3)ncn2)cc1 the Potency was > 20 µM. Cn1cccc1C(=O)N1CCC2(CCCN(C(=O)Nc3ccccc3)C2)CC1 was tested, and the Potency was > 20 µM. In the case of O=c1cnc2cncnc2n1Cc1ccccc1, the Potency is reported as > 4 µM. CN1CCN(c2ncc3ncc(=O)n(CCc4ccccc4)c3n2)CC1 was tested, and the Potency was > 20 µM. CN1CCN(c2ncc3nc(-c4ccc(Cl)cc4)c(=O)n(-c4ccccc4)c3n2)CC1 was tested, and the Potency was > 20 µM. In the case of CCNc1ncc2nc(-c3ccc(Cl)cc3)c(=O)n(-c3ccc(OC)cc3)c2n1, the Potency is reported as > 4 µM. For Cc1ccccc1-c1cc(Nc2ccc(F)cc2)ncn1, the Potency was > 20 µM. With c1csc(CNc2ccnc(-c3ccoc3)n2)c1 the Potency was > 20 µM. For Cn1c(=O)c(-c2ccc(Cl)cc2)nc2cnc(N3CCNCC3)nc21, the Potency was > 20 µM. In the case of c1cncc(-c2nc(N3CCNCC3)c3ccccc3n2)c1, the Potency is reported as > 20 µM. With CC(C)NC(=O)N1CCCC2(CCN(C(=O)c3csnn3)CC2)C1 the Potency was > 20 µM. For COc1ccc(-n2c(=O)c(CCc3ccccc3)nc3cnc(N4CCOCC4)nc32)cc1, the Potency was > 20 µM. For O=C(Nc1ccccc1)N1CCCC2(CCN(C(=O)c3ccco3)CC2)C1, the Potency was > 20 µM. O=S(=O)(c1ccccc1)N1CCC2(CCCN(Cc3cc(C(F)(F)F)cc(C(F)(F)F)c3)C2)CC1 was tested, and the Potency was > 20 µM. With O=C(c1ccco1)N1CCC[C@@]2(CCN(C(c3ccccc3)c3ccccc3)C2)C1 the Potency was > 20 µM. In the case of c1ccc(CNc2nc(-c3ccoc3)nc3ccccc23)cc1, the Potency is reported as > 20 µM. In the case of COc1cccc(Cn2c(=O)c(-c3ccccc3)nc3cncnc32)c1, the Potency is reported as > 20 µM. Cn1c(=O)c(-c2ccc(F)cc2)nc2cnc(N3CCOCC3)nc21 was tested, and the Potency was > 20 µM. In the case of O=C(c1csnn1)N1CCC2(CC1)CN(c1ncccn1)C2, the Potency is reported as > 20 µM. With CCNc1ncc2nc(-c3cc(F)cc(F)c3)c(=O)n(CCOC)c2n1 the Potency was > 20 µM. O=C(c1cccc(F)c1)N1CCC[C@@]2(CCN(Cc3ccccc3)C2)C1 was tested, and the Potency was > 20 µM. For CCNc1ncc2nc(-c3cccs3)c(=O)n(C[C@H]3CCCO3)c2n1, the Potency was > 20 µM. O=C(Nc1cccc(F)c1)N1CC2(CCN(S(=O)(=O)c3ccccc3)CC2)C1 was tested, and the Potency was > 20 µM. O=c1c(-c2ccc(F)c(F)c2)nc2cncnc2n1Cc1ccc(F)cc1 was tested, and the Potency was > 20 µM. With CNc1ccnc(-c2ccccc2CN(C)C)n1 the Potency was > 20 µM. With CN(C)Cc1ccccc1-c1cc(NC2CC2)ncn1 the Potency was > 20 µM. With COc1cccc(-c2nccc(NCc3ccccc3OC)n2)c1 the Potency was > 20 µM. In the case of O=c1cnc2cnc(N3CCOCC3)nc2n1C1CC1, the Potency is reported as > 20 µM. Cn1c(=O)c(-c2cc(F)cc(F)c2)nc2cncnc21 was tested, and the Potency was > 20 µM. For CN1CCN(c2nc(-c3cccc(NS(C)(=O)=O)c3)nc3ccccc23)CC1, the Potency was > 20 µM. O=C(Nc1cccc(F)c1)N1CC[C@@]2(CCCN(C(=O)c3cnccn3)C2)C1 was tested, and the Potency was > 20 µM. N#CCCn1c(=O)c(-c2ccc(Cl)cc2)nc2cnc(N3CCNCC3)nc21 was tested, and the Potency was > 20 µM. In the case of CN1CCN(c2ncnc3ccc(-c4ccccc4Cl)cc23)CC1, the Potency is reported as > 20 µM. With COC(=O)N1CCC2(CC1)CN(C(=O)Nc1cccc(F)c1)C2 the Potency was > 20 µM.
